High-throughput results from PubChem.
ClpP mod = qHTS Assay for Activators of ClpP; ATP-dependent Clp protease proteolytic subunit (Bacillus subtilis (strain 168)), P80244; purified B. subtilis ClpP, FRET peptide cleavage, 20 min; Potency, µM (series often up to 57.5 µM), without a hit: top-dose activity change, negative = active; actives 1.9% (n = 340,000); active = well fitted falling curve with a large enough effect; inconclusive = small, poorly fitted or top-dose-only effect; inactive = no such curve, though single readings can be large or run the other way; note: potency is the fitted concentration of half-maximal effect; the source files actives as falling curves though it sought activators and does not explain the sign; nearly all actives have a fitted effect of over 65% in size
Target sequence (P80244 whole entry, looked up): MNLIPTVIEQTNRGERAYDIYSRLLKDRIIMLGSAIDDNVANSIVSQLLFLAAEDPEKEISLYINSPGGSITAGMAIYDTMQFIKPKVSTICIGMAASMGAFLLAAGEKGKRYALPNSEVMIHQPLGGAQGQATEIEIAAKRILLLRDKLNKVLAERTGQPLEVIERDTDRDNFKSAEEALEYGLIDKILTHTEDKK
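ClpP 10 microg/mL final, pH 8 Tris/KCl buffer with BSA, glycerol, Tween-20; compound pinned in; FRET-FV substrate; RT 20 min; Ex320/Em430; ΔFRET vs ADEP 5.8 microM, DMSO, no enzyme.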
TCR activator = T cell receptor activation; primary human leukocytes, anti-CD3, IL-2 HTRF, 48 h; 330,000 tested, under 10 active; Potency, µM (doses to about 9.22 µM), without a hit: at the top dose activation of IL-2 secretion, hits mostly activators; note: % of control where 0% means no effect
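Compounds are tested in HTS on primary human leukocytes co-incubated with a-CD3 beads for 48 hr. IL-2 output is measured by time-resolved FRET.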
uPA surface inh = blocks generation of uPA at the cell surface; cell surface uPA generation assay, qHTS; Potency, µM (top dose mostly 38.3 µM), without a hit: at the highest dose activity change, negative = inhibition, most hits filed as inhibitors; actives 0.31% (n = 330,000); AID 540303; active = well fitted inhibition curve with a large enough effect; inconclusive = small, poorly fitted or top-dose-only effect; inactive = no such curve, though single readings can be large or run the other way; tested in mouse RAW 264.7 cells; note: potency is the fitted concentration of half-maximal effect; % is set by controls: 0 for no effect and ±100 for the full control effect; nearly all actives have a fitted effect of over 55% in size
Sfp PPTase inh = inhibitors of Bacillus subtilis Sfp phosphopantetheinyl transferase | Q9F4F7 | Biochemical Sfp PPTase activity, qHTS | Potency, µM, for the others: largest response in the series, negative = inhibition, actives largely listed as inhibitors | actives 3.5% (n = 310,000) | AID 1490;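 note: the enzyme is Sfp with the accession as filed and its product quenches rhodamine fluorescence; potency is the fitted concentration of half-maximal effect; 0% = enzyme reaction without inhibitor and -100% = no enzyme wells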
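Fluorescence-quenching assay with 15 nM Sfp, 5 uM rhodamine-CoA and 12.5 uM BHQ-2-labelled ybbR peptide in pH 7.6 Hepes/MgCl2 buffer. Enzyme was pre-incubated with compound for 15 min at room temperature. Rate was taken from the 30-min fluorescence change (525/598 nm).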
Starred values were filed as active, the others as inactive; ? = inconclusive; / = not tested or not shown; [ ] = dose if it differs, or a comment. An excerpt weighted towards active compounds, which were near 4.2% of everything screened. Unless noted, calls come from the whole dose curve; as a rule, active = well fitted curve in the direction sought with a large enough effect; inconclusive = small, poorly fitted or top-dose-only effect, or another doubt; inactive = no such curve, though single readings can be large; an effect the other way counts as inactive or inconclusive.

SMILES	ClpP mod	TCR activator	uPA surface inh	Sfp PPTase inh
Cc1ccc(-c2nnc(-c3ccc4ccccc4c3)o2)cc1	14µM*	-6%	-6%	/
COCCOC(=O)c1c(C)nc(SCC(=O)Nc2cccc3ccccc23)c(C#N)c1-c1ccco1	?	-5%	-4%	7.9µM*
COc1ccc(-c2nc(=S)[nH][nH]2)cc1	-4%	-8%	-1%	?
O=C1c2ccccc2C(=O)N1CCC(c1ccc(F)cc1)c1ccco1 (centres undefined)	0%	2%	1%	14µM*
Cc1nc(NC(=O)c2c(-c3ccccc3Cl)noc2C)sc1C	0%	-2%	9%	7%
O=[N+]([O-])c1ccc(NCCCc2ccccc2)cc1	-2%	/	/	/
O=Cc1cc2ccccc2cc1O	2%	/	/	/
CCNC(=O)c1cc2c(=O)n3cccc(C)c3nc2n(CCc2ccccc2)c1=N	?	-9%	-1%	1%
N=c1c(C(=O)NCc2ccco2)cc2c(=O)n3ccccc3nc2n1CC1CCCO1 (centres undefined)	28µM*	0%	-9%	/
CCNC(=S)NNc1nncc2ccccc12	/	3%	-3%	4µM*
CCC(=O)N1N=C(c2ccc(Cl)cc2)CC1c1ccco1 (centres undefined)	/	1%	-4%	-13%
COC(=O)c1ccc(-c2sc3nc(N4CCOCC4)c4c(c3c2N)CCCC4)o1	-18%	-12%	5%	?
Cc1ccc(C2C3=C(CC(C)(C)CC3=O)Nc3onc(C)c32)cc1 (centres undefined)	32µM*	1%	-9%	7%
Cc1ccc2oc(C(=O)Nc3ccc(S(=O)(=O)N4CCCCC4C)cc3)cc(=O)c2c1 (centres undefined)	-23%	/	/	/
O=C(C1COc2ccccc2O1)N1CCOCC1 (centres undefined)	16µM*	-6%	-2%	0%
CC(=O)Nc1ccc(-c2csc(NC(C)c3ccccc3)n2)cc1 (centres undefined)	/	-5%	5%	50µM*
COc1ccc(CCNC(=S)N2CCC(C(N)=O)CC2)cc1	/	-12%	1%	56µM*
Cc1ccc(C(c2sc3nc(-c4ccco4)nn3c2O)N2CCCCC2)cc1 (centres undefined)	1%	/	/	/
O=C(NCc1ccccc1)c1ccc(S(=O)(=O)N2CCCCCC2)cc1	3%	/	/	/
O=C(O)C1=C(CSc2nnnn2CS(=O)(=O)O)CS[C@@H]2[C@H](NC(=O)[C@H](O)c3ccccc3)C(=O)N12	/	/	/	79µM*
OC(c1ccccc1)c1nc2ccccc2[nH]1 (centres undefined)	16µM*	/	5%	4%
O=C(NCc1ccc(Cl)cc1)c1cc2cccc3c2n1CCS3	22µM*	/	/	/
COc1ccccc1C(=O)Nc1ccc(C(=O)OCc2cc(=O)n3c4c(sc3n2)CCCC4)cc1	-7%	/	/	/
COc1ccc(C2C=C(Nc3ccccc3)C(=O)N2c2ccccc2)cc1OC (centres undefined)	?	1%[46.1 µM]	-2%	?
CC(C)c1ccc(/C=N/N2CCCCC2)cc1	/	-5%	1%	63µM*
SMILES	ClpP mod	TCR activator	uPA surface inh	Sfp PPTase inh
C=CCOc1ccccc1C1C2=C(CC(C)(C)CC2=O)Nc2c1c(=O)n(C)c(=O)n2C (centres undefined)	28µM*	2%	-6%	8%
Cc1cnc(CNc2cc(-c3ccccc3C(F)(F)F)ncn2)cn1	/	/	/	-13%
COC(=O)c1cc(Cl)c(NC(=O)c2ccc(C(C)(C)C)cc2)cc1OC	-14%	/	/	14µM*
CCCN(CCC)C(=O)c1cc2c(=O)n3cccc(C)c3nc2n1C	5%	/	/	/
FC(F)(F)c1ccccc1Cc1c(C2CCCCC2)nc2c3ccccc3ccn12	5%	/	/	/
O=C(O)COc1ccccc1/C=N/n1c(C2CCCCC2)n[nH]c1=S	-10%	-7%	3%	50µM*
Cc1cc(Cl)ccc1OCCCC(=O)N1CCOCC1	-1%	1%	7%	8%
CCOC(=S)SCC(=O)Nc1nc(C)c(C)s1	-1%	-7%	?	56µM*
CCc1nc2c(OCCOc3ccc(F)cc3)cccn2c1N(C)C(=O)c1ccc(OC)cc1	-1%	/	/	/
FC(F)(F)c1cc(-c2ccco2)nc(-n2nnc3ccccc32)n1	28µM*	11%	/	-3%
CCN(CC)S(=O)(=O)c1ccc2[nH]cc(C(=O)NCCN3CCCCCC3)c(=O)c2c1	?	5%	8%	-3%
CC1=CC2=NC(=O)/C(=C\c3ccc(-c4cccc(Cl)c4)o3)C(=N)N2O1	1%	5%	-2%	-6%
Cc1ccc(C2C=C(c3ccccc3OC(F)F)Nc3ncnn32)cc1 (centres undefined)	22µM*	-11%	0%	-13%
CCOc1ccc(-c2cc(C)n3nc(C(N)=O)cc3n2)cc1	16µM*	-4%	6%	-26%
N#CC12CCCCC1CC1CCCCC1(C#N)N2N (centres undefined)	-6%	2%	-5%	79µM*
CSc1[nH]c(=O)c(C(=O)O)cc1C#N	40µM*	1%	5%	?
S=C1SCN(Cc2cccnc2)CN1Cc1cccnc1	/	5%	-3%	14µM*
Cc1nc2ccccn2c1-c1csc(NCc2ccco2)n1	-17%	3%	-6%	?
Cc1ccc(-c2nn(-c3ccccc3)cc2C=O)o1	/	0%	-13%	40µM*
COc1ccc(C(=O)c2coc(-c3ccccc3C(=O)O)c2C(=O)O)cc1	-2%	3%[46.1 µM]	4%	8%
Cc1ccc(NC(=O)/C=C\C(=O)NCC(=O)O)cc1	-1%	-1%	11%	71µM*
Cc1cccc(N2CCN(C(=O)C3CCN(Cc4nc(-c5ccc(Cl)cc5)oc4C)CC3)CC2)c1C	-2%	/	/	/
CCc1c(C)c(C#N)c2[nH]c3ccccc3n2c1=S	/	3%	-1%	79µM*
CC1=CC(C)(C)N(C(=O)CN2C(=O)CCC2=O)c2ccc(C)cc21	/	0%	6%	5%
c1ccc(C2Nc3ccccc3Oc3ccccc32)cc1 (centres undefined)	1%	2%[46.1 µM]	7%	-15%
SMILES	ClpP mod	TCR activator	uPA surface inh	Sfp PPTase inh
COc1ccccc1OCC(=O)NCC1CCCN(Cc2cnn(C(C)C)c2)C1 (centres undefined)	-1%	2%	3%	15%
Cc1ccc(OCC(=O)NC(=S)Nc2ccccn2)c(Br)c1	7%	-8%	-15%	6%
CN(CCO)c1nc(-c2cccs2)nc2ccccc12	7%	/	/	/
CC(=O)Oc1ccccc1C(=O)Oc1ccccc1C(=O)O	-10%	6%	-7%	10%
CN(C)c1ncc2nc(-c3cccs3)c(=O)n(CCc3ccccc3)c2n1	/	/	/	3%
CCCCCCC(=O)N(O)C1CC(=O)N(c2ccc(Cl)cc2)C1=O (centres undefined)	/	0%	-6%	25µM*
CCN(CC)C(=O)c1sc2nc(N3CCOCC3)c3c(c2c1N)CCCC3	25µM*	-2%	3%	45µM*
